The values below come from the supplement of paper PMC6609913.

Structures can show the parent of a compound that is named as a salt. ± gives the standard deviation of the averaged measurements. Over roughly 1,300 compounds, “normalised cell viability” has its median near 1; the lowest 2% begin near 0.15. Only a selection was taken, and the lowest values are over-represented in it overall.

This experiment relates to V-C8 + BRCA2 (BRCA2-proficient hamster cells). As to the kind of experiment: normalised cell viability (fraction of plate median); higher = more viable cells (less toxic). The settings on record: 5 µM. Summed up:
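Cell viability was measured with a resazurin assay, normalised to the plate median (modified robust per cent of sample) and averaged over triplicate wells. Hamster V-C8 cells lacking BRCA2 and V-C8 cells with BRCA2 restored were seeded in 96-well plates. After 24 h, library drugs from 10 mM DMSO stocks were added at a final 5 μM in 100 μl medium and left for 3 days (screen 1) or 6 days (screen 2), with solvent-only wells alongside.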

Regarding `CCCCC(CC)CNC(=N)NC(=N)NCCCCCCNC(=N)NC(=N)NCC(CC)CCCC` (configuration not stated) [Alexidine dihydrochloride], the normalised cell viability reads like this: (treatment time: 3 days) 0.143 ± 0.002; (treatment time: 6 days) 0.149 ± 0.011.

Turning to `CC(C)(C)c1ccc(C(O)CCCN2CCC(C(O)(c3ccccc3)c3ccccc3)CC2)cc1` (configuration not stated) [Terfenadine], the normalised cell viability is 0.118 ± 0.0067 (treatment time: 3 days) and 0.103 ± 0.0052 (treatment time: 6 days).

Take `CCOC(=O)/C=C(C)/C=C/C=C(C)/C=C/c1c(C)cc(OC)c(C)c1C` [Etretinate]: the normalised cell viability is, setting by setting: (treatment time: 3 days) 1.01 ± 0.043; (treatment time: 6 days) 1.13 ± 0.071.

`N[C@H]1CONC1=O` [(S)-(-)-Cycloserine]: the normalised cell viability is, setting by setting: (treatment time: 3 days) 1.04 ± 0.043; (treatment time: 6 days) 0.917 ± 0.29.

With `C[C@H]1O[C@@H](O[C@H]2[C@@H](O)C[C@H](O[C@H]3[C@@H](O)C[C@H](O[C@H]4CC[C@@]5(C)[C@H](CC[C@@H]6[C@@H]5C[C@@H](O)[C@]5(C)[C@@H](C7=CC(=O)OC7)CC[C@]65O)C4)O[C@@H]3C)O[C@@H]2C)C[C@H](O)[C@@H]1O` [Digoxin], the normalised cell viability reads like this: (treatment time: 3 days) 1.06 ± 0.036; (treatment time: 6 days) 1.07 ± 0.13.

On to `CC/C(=C(\c1ccccc1)c1ccc(OCCN(C)C)cc1)c1ccccc1` [Tamoxifen citrate], for which the normalised cell viability runs as follows: (treatment time: 3 days) 0.878 ± 0.054; (treatment time: 6 days) 0.88 ± 0.021.

On to `CCN(CC)CCOc1ccc(C(=C(Cl)c2ccccc2)c2ccccc2)cc1` [Clomiphene citrate (Z,E)], for which the normalised cell viability came out at 0.124 ± 0.0093 (treatment time: 3 days) and 0.128 ± 0.013 (treatment time: 6 days).

Turning to `Cc1cn[nH]c1` [Fomepizole], the normalised cell viability was determined as 1.07 ± 0.021 (treatment time: 3 days) and 0.9639 ± 0.0076 (treatment time: 6 days).

In the case of `O=C1C(O)=C([C@H]2CC[C@H](c3ccc(Cl)cc3)CC2)C(=O)c2ccccc21` [Atovaquone], the normalised cell viability was determined as 0.958 ± 0.012 (treatment time: 3 days) and 0.922 ± 0.04 (treatment time: 6 days).

For the compound `C[C@H]1c2cccc(O)c2C(=O)C2=C(O)[C@]3(O)C(=O)C(C(N)=O)=C(O)[C@@H](N(C)C)[C@@H]3[C@@H](O)[C@@H]21` [Doxycycline hydrochloride], the normalised cell viability runs as follows: (treatment time: 3 days) 0.947 ± 0.025; (treatment time: 6 days) 0.982 ± 0.033.

With `O=C1C=CC(=O)c2c1ccc1c2ccc2ccccc21` [Chrysene-1,4-quinone], the normalised cell viability (treatment time: 3 days) was 1.024 ± 0.0027 and the normalised cell viability (treatment time: 6 days) came to 1 ± 0.11.

For `CO/N=C(\C(=O)N[C@@H]1C(=O)N2C(C(=O)OC(C)OC(C)=O)=C(COC(N)=O)CS[C@H]12)c1ccco1` (some centres not stated) [Cefuroxime axetil], the normalised cell viability came to 1.01 ± 0.057 (treatment time: 3 days) and 1.04 ± 0.12 (treatment time: 6 days).

Regarding `OC[C@H]1O[C@@H](Oc2ccc(O)cc2)[C@H](O)[C@@H](O)[C@@H]1O` [Arbutin], the normalised cell viability is, setting by setting: (treatment time: 3 days) 1.02 ± 0.05; (treatment time: 6 days) 0.979 ± 0.024.

For `CC(=O)CC(c1ccc([N+](=O)[O-])cc1)c1c(O)c2ccccc2oc1=O` (configuration not stated) [Acenocoumarol], the normalised cell viability (treatment time: 3 days) is 0.92 ± 0.023 and the normalised cell viability (treatment time: 6 days) came out at 0.979 ± 0.053.

As for `C[C@@]1(O)CCOC(=O)C1` [Mevalonic-D, L acid lactone], the normalised cell viability (treatment time: 3 days) worked out at 1.09 ± 0.038 and the normalised cell viability (treatment time: 6 days) stood at 1.06 ± 0.054.

Regarding `O=C1Cc2cc(CCN3CCN(c4nsc5ccccc45)CC3)c(Cl)cc2N1` [Ziprasidone  Hydrochloride], the normalised cell viability (treatment time: 3 days) turned out to be 0.206 ± 0.016 and the normalised cell viability (treatment time: 6 days) was 0.23 ± 0.013.

In the case of `Nc1ccc(S(=O)(=O)Nc2ccnn2-c2ccccc2)cc1` [Sulfaphenazole], the normalised cell viability reads like this: (treatment time: 3 days) 1.07 ± 0.02; (treatment time: 6 days) 1.01 ± 0.041.

Consider `OC(CCN1CCCC1)(c1ccccc1)C1CCCCC1` (configuration not stated) [Procyclidine hydrochloride], for which the normalised cell viability stood at 0.981 ± 0.047 (treatment time: 3 days) and 0.987 ± 0.012 (treatment time: 6 days).

With `COc1ccc(NS(=O)(=O)c2ccc(N)cc2)nn1` [Sulfamethoxypyridazine], the normalised cell viability runs as follows: (treatment time: 3 days) 0.879 ± 0.062; (treatment time: 6 days) 0.892 ± 0.069.

`Cc1cccc(N(C)C(=S)Oc2ccc3ccccc3c2)c1` [Tolnaftate]: the normalised cell viability runs as follows: (treatment time: 3 days) 1.02 ± 0.027; (treatment time: 6 days) 1.04 ± 0.044.

In the case of `CN(C)CCOc1ccc(/C(=C(/CCCl)c2ccccc2)c2ccccc2)cc1` [Toremifene], the normalised cell viability worked out at 0.822 ± 0.058 (treatment time: 3 days) and 0.891 ± 0.027 (treatment time: 6 days).

For the compound `O=C1[C@H](CC[C@H](O)c2ccc(F)cc2)[C@@H](c2ccc(O)cc2)N1c1ccc(F)cc1` [Ezetimibe], the normalised cell viability came to 1.03 ± 0.04 (treatment time: 3 days) and 1.08 ± 0.054 (treatment time: 6 days).

On to `COc1cc(OC)c(C(=O)CCCN2CCCC2)c(OC)c1` [Buflomedil hydrochloride], for which the normalised cell viability runs as follows: (treatment time: 3 days) 1.04 ± 0.096; (treatment time: 6 days) 1.07 ± 0.025.

Turning to `Cc1ccnc2c1NC(=O)c1cccnc1N2C1CC1` [Nevirapine], the normalised cell viability reads like this: (treatment time: 3 days) 1.03 ± 0.087; (treatment time: 6 days) 1.05 ± 0.047.

On to `CC(C)Oc1ccc2c(=O)c(-c3ccccc3)coc2c1` [Ipriflavone], for which the normalised cell viability runs as follows: (treatment time: 3 days) 0.993 ± 0.029; (treatment time: 6 days) 1.08 ± 0.11.

In the case of `CC(C)(C)NC(=O)[C@@H]1C[C@@H]2CCCC[C@@H]2CN1C[C@@H](O)[C@H](Cc1ccccc1)NC(=O)[C@H](CC(N)=O)NC(=O)c1ccc2ccccc2n1` [Saquinavir mesylate], the normalised cell viability (treatment time: 3 days) came to 0.842 ± 0.061 and the normalised cell viability (treatment time: 6 days) was 0.952 ± 0.073.

Take `CC(=O)c1ccc(S(=O)(=O)NC(=O)NC2CCCCC2)cc1` [Acetohexamide]: the normalised cell viability by setting is: (treatment time: 3 days) 1.22 ± 0.019; (treatment time: 6 days) 1.025 ± 0.0097.

Regarding `Nc1ccn([C@@H]2CS[C@H](CO)O2)c(=O)n1` [Lamivudine], the normalised cell viability by setting is: (treatment time: 3 days) 0.335 ± 0.012; (treatment time: 6 days) 0.406 ± 0.023.

On to `CN1C(C)(C)CCCC1(C)C` [Pempidine tartrate], for which the normalised cell viability by setting is: (treatment time: 3 days) 1.1 ± 0.035; (treatment time: 6 days) 1.007 ± 0.0034.

In the case of `CC(C)(C(=O)O)c1ccc(C(O)CCCN2CCC(C(O)(c3ccccc3)c3ccccc3)CC2)cc1` (configuration not stated) [Fexofenadine HCl], the normalised cell viability by setting is: (treatment time: 3 days) 1.02 ± 0.051; (treatment time: 6 days) 1.04 ± 0.026.

`OC(CCCN1CCCCC1)(c1ccccc1)c1ccccc1` [Diphenidol hydrochloride]: the normalised cell viability (treatment time: 3 days) came to 1.08 ± 0.066 and the normalised cell viability (treatment time: 6 days) came out at 1.05 ± 0.025.
